Experimental data from PubChem BioAssay (NCI).
The panel holds about 79,000 compounds, 15% with a hit somewhere; the sample as a whole holds those more often. Activity calls are given as the source filed them. No stated cut-off is given here; in the data, active means growth inhibition above about 70%; inactive means the rest.

Tests used:
[1] = NCI Yeast Anticancer Drug Screen. Data for the rad52 strain (AID 147);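 further: 0% = growth of vehicle-treated control cultures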; settings: S. cerevisiae rad52 mutant growth inhibition, hits give high values
How it was run: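 Genetically altered yeast (DNA damage repair defect) treated with compound; inhibition calculated relative to vehicle.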

[2] = NCI Yeast Anticancer Drug Screen. Data for the wt1 strain (AID 149);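 further: 0% = growth of vehicle-treated wt1 cultures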; settings: S. cerevisiae wt1 strain (SPY 50644) growth inhibition, hits give high values
How it was run: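 Measured: growth of wt1 yeast under compound versus vehicle treatment, reported as inhibition.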

[3] = NCI Yeast Anticancer Drug Screen. Data for the rad50EPP+ strain (AID 151);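 further: 0% = growth of vehicle-treated control cultures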; settings: S. cerevisiae rad50 mutant strain, hits give high values
How it was run: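 Strain rad50EPP+; compound exposure; % growth inhibition vs vehicle.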

[4] = NCI Yeast Anticancer Drug Screen. Data for the rad50 strain (AID 155);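 further: 0% = growth of vehicle-only cultures of the same strain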; settings: S. cerevisiae rad50 strain growth inhibition, hits give high values
How it was run: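 Growth of the mutant yeast was measured after compound exposure and referenced to vehicle-treated cultures.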

[5] = NCI Yeast Anticancer Drug Screen. Data for the rad14 strain (AID 159);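 further: 0% = growth of vehicle-treated control cultures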; settings: S. cerevisiae rad14 strain growth inhibition, hits give high values
How it was run: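 Here, inhibition of yeast growth was measured after compound exposure, using a strain with a genetic defect in DNA damage repair and vehicle-treated cultures as the reference.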

[6] = NCI Yeast Anticancer Drug Screen. Data for the sgs1 mgt1 strain (AID 161);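 further: 0% = growth of cultures given vehicle only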; settings: S. cerevisiae sgs1 mgt1 strain, hits give high values
How it was run: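 Mutant yeast exposed to compound; growth scored against vehicle-only wells.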

[7] = NCI Yeast Anticancer Drug Screen. Data for the CLN2oe strain (AID 163);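 further: 0% = growth of vehicle-only control cultures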; settings: S. cerevisiae CLN2oe strain, hits give high values
How it was run: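 Strain altered in cell-cycle control, incubated with compound; growth compared to solvent-treated controls.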

[8] = NCI Yeast Anticancer Drug Screen. Data for the cln2 rad14 strain (AID 165);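 further: 0% = growth equal to vehicle treated cultures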; settings: S. cerevisiae cln2 rad14 strain, hits give high values
How it was run: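 The screen exposed genetically defined yeast (cln2 rad14) to test compounds and scored growth inhibition relative to vehicle-treated controls.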

[9] = NCI Yeast Anticancer Drug Screen. Data for the bub3 strain (AID 167); settings: S. cerevisiae bub3 mutant strain, hits give high values
How it was run: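 Whole-cell yeast assay. The mutant strain was incubated with compounds, and growth inhibition was determined by comparison with vehicle-treated cells.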

[10] = NCI Yeast Anticancer Drug Screen. Data for the wt2 strain (AID 169);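 further: 0% = growth of vehicle-treated yeast cultures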; settings: S. cerevisiae wt2 strain growth inhibition, hits give high values
How it was run: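 Steps: yeast strain treated with compound; growth recorded; inhibition calculated relative to cultures given vehicle alone.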

[11] = NCI Yeast Anticancer Drug Screen. Data for the mlh1 strain (AID 171);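 further: 0% = growth of vehicle-treated control cultures of the same strain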; settings: S. cerevisiae mlh1 strain growth inhibition, hits give high values
How it was run: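 Yeast screen: mutant strain plus compound, growth scored against vehicle control wells.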

[12] = NCI Yeast Anticancer Drug Screen. Data for the sgs1 strain (AID 173);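 further: 0% = growth of vehicle-only control cultures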; settings: S. cerevisiae sgs1 mutant, hits give high values
How it was run: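 Inhibition of yeast growth served as the measure. The mutant strain was treated with each compound, and growth was normalised to cultures receiving vehicle alone.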

[13] = NCI Yeast Anticancer Drug Screen. Data for the mlh1 rad18 strain (AID 175); settings: S. cerevisiae mlh1 rad18 strain growth inhibition, hits give high values
How it was run: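 Compound-treated yeast growth, normalised to vehicle controls. Strain bears defined DNA repair mutations.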

[14] = NCI Yeast Anticancer Drug Screen. Data for the rad18 strain (AID 177); settings: S. cerevisiae rad18 mutant growth inhibition, hits give high values
How it was run: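 Inhibition values reflect reduced yeast growth compared with vehicle-treated controls, using a strain engineered with a DNA damage repair defect.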

[15] = at 5.0 µM (retest, dose inferred, filed as 0.5)
[16] = at 50.0 µM (retest, dose inferred, filed as 5.0)

Measured: growth inhibition

COc1ccc(N2C(=O)CC(Cl)C2=O)cc1 (stereo not given)
inactive: [1]; at 1.2 µM -10% | [1]; at 3.7 µM -9% | [1]; at 11.0 µM 10% | [2]; at 1.2 µM -1% | [2]; at 3.7 µM 10% | [2]; at 11.0 µM 16% | [3]; at 1.2 µM -9% | [3]; at 3.7 µM -18% | [3]; at 11.0 µM 22% | [3]; at 33.0 µM 66% | [4]; at 1.2 µM -16% | [4]; at 3.7 µM -11% | [4]; [15] -128% | [4]; at 11.0 µM 15% | [5]; at 1.2 µM -6% | [5]; at 3.7 µM 1% | [5]; at 11.0 µM 13% | [6]; [15] -56% | [6]; [16] 59% | [7]; at 1.2 µM -12% | [7]; at 3.7 µM -12% | [7]; at 11.0 µM -12% | [7]; at 33.0 µM 0% | [8]; [15] -60% | [8]; [16] 8% | [9]; at 1.2 µM -15% | [9]; at 3.7 µM -8% | [9]; [15] -75% | [9]; at 11.0 µM 1% | [9]; [16] 69% | [10]; at 1.2 µM -4% | [10]; at 3.7 µM -1% | [10]; at 11.0 µM 37% | [11]; at 1.2 µM -14% | [11]; at 3.7 µM -10% | [11]; at 11.0 µM -10% | [11]; at 33.0 µM 40% | [12]; at 1.2 µM -3% | [12]; at 3.7 µM 0% | [12]; at 11.0 µM 24% | [13]; [15] -137% | [13]; [16] 32% | [14]; at 1.2 µM -12% | [14]; at 3.7 µM -10% | [14]; at 11.0 µM 1% | [14]; at 33.0 µM 38%
active: [1]; at 33.0 µM 80% | [1]; at 100.0 µM 99% | [2]; at 33.0 µM 70% | [2]; at 100.0 µM 100% | [3]; at 100.0 µM 99% | [4]; at 33.0 µM 79% | [4]; [16] 96% | [4]; at 50.0 µM 99.2% | [4]; at 100.0 µM 99% | [5]; at 33.0 µM 98% | [5]; at 100.0 µM 100% | [6]; at 50.0 µM 95.5% | [7]; at 100.0 µM 78% | [8]; at 50.0 µM 97% | [9]; at 33.0 µM 92% | [9]; at 50.0 µM 97.9% | [9]; at 100.0 µM 100% | [10]; at 33.0 µM 99% | [10]; at 100.0 µM 100% | [11]; at 100.0 µM 100% | [12]; at 33.0 µM 93% | [12]; at 100.0 µM 99% | [13]; at 50.0 µM 97.1% | [14]; at 100.0 µM 99%
